Assay outcomes deposited in PubChem BioAssay by National Center for Advancing Translational Sciences (NCATS).
TSHR antagonist: Antagonists of the Thyroid Stimulating Hormone Receptor: HTS campaign; Thyrotropin receptor (Homo sapiens), P16473; TSHR-expressing cells, TSH-stimulated cAMP HTRF, 2 h; stronger effect = lower value; activity change, negative = inhibition, % at 11.5 µM; 330,000 tested, 0.2% active;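 active means activity change below a set negative limit, meaning inhibition stronger than a set level, cut at about -70% in these data; inconclusive means activity change between two set negative limits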; further: on the % scale 0 is the no-effect control and ±100 the full control effect
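TSHR-expressing cells were treated with compounds, then stimulated with TSH at EC80 (4nM final) for 2 hours at 37 deg C. Cellular cAMP was measured by HTRF competition between lysate cAMP and cAMP-d2 for a cryptate-labelled anti-cAMP antibody.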
S-ASM inh: Inhibitors of Secretory Acid Sphingomyelinase (S-ASM): qHTS; Sphingomyelin phosphodiesterase (Homo sapiens), P17405; placental ASM, HMU-PC fluorogenic substrate, 60 min; Potency, µM (titrated, usually from 57.5 µM), for the others: top-dose activity change, negative = inhibition, actives largely listed as inhibitors; 340,000 tested, 0.006% active; AID 504937, 2011; further: potency means the concentration at half of the fitted maximal effect
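HMU-PC0 cleavage (9 uM final) by human placental ASM, 60 min at 37 °C following 10 min compound exposure at RT; stopped at pH 10, fluorescence Ex 386/Em 447 nm.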
Apoferritin bind: qHTS Assay for Identification of Novel General Anesthetics | Ferritin light chain (Equus caballus), P02791 | apoferritin/1-aminoanthracene competitive binding, fluorescence | Potency, µM (highest dose often 77.5 µM), for the others: at the top dose activity change, negative = displacement, usual class: inhibitors | 350,000 tested, 0.074% active | AID 485281, 2010; further: potency means the concentration at half of the fitted maximal effect; on the % scale 0 is the no-effect control and ±100 the full control effect; nearly all actives have a fitted effect of over 20% in size
Target sequence (P02791 2-175 limits assumed): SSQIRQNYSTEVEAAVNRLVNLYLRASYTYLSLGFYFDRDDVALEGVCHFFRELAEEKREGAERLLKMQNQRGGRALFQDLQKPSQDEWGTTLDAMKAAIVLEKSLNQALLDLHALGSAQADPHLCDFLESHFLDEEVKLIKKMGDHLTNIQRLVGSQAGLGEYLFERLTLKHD
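Apoferritin-based anesthetic binding model; compound displacement of fluorescent 1-AMA measured as endpoint fluorescence after 10 minutes at room temperature, scaled to free-ligand and complex controls.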
PTAP TSG101 blk: qHTS Assay for Iinhibitors of HIV-1 Budding by Blocking the Interaction of PTAP/TSG101 | Tumor susceptibility gene 101 protein (Homo sapiens), Q99816 | Fluorescence polarization, FITC-PTAP peptide / Tsg101 binding | Potency, µM (doses to about 115 µM), for the others: at the top dose activity change, negative = inhibition, usual class: inhibitors | 340,000 tested, under 10 active | AID 493005, 2010; active means well fitted inhibition curve with a large enough effect in the main read-out, with a control signal flat, not every such curve was filed as active; inconclusive means small, poorly fitted or top-dose-only effect, or effect the other way, or a change in a side signal; inactive means no such curve, though single readings can be large or run the other way; further: potency means the concentration at half of the fitted maximal effect; % of control where 0% means no effect
Target sequence (Q99816 whole entry, looked up): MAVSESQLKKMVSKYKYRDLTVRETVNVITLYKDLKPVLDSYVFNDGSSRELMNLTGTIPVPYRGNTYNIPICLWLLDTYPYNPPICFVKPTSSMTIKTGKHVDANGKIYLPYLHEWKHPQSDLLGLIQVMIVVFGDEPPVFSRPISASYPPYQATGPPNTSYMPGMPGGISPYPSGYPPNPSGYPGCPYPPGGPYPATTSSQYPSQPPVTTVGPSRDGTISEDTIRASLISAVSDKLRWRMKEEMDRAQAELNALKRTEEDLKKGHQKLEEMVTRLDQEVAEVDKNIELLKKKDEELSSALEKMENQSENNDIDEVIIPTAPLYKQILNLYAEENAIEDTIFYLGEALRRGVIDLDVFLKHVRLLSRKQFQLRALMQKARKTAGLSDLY
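FP read-out: FITC-PTAP peptide, 50 nM final, binding Tsg101 binding domain, 10 uM final; 20 min, r.t.; 10 mM HEPES pH 7.5, 0.15 M NaCl, 0.01% Tween 20, 3 mM EDTA, 0.1 mM TCEP.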
BRCA1 expr act: qHTS Assay to Identify Small Molecule Activators of BRCA1 Expression. 380,000 tested, 1.1% active. MCF7-BRCA1-FFLuc reporter, luminescence, 48 h; response scale: scaled: vehicle 0%, 10 µM genistein 100%. Potency, µM (highest dose often 46.1 µM), for inactives: top-dose activation, actives largely listed as activators; further: potency means the concentration at half of the fitted maximal effect; nearly all actives have a fitted effect of over 80% in size
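Compounds are tested at multiple concentrations on MCF7 BRCA1-luciferase reporter cells seeded at 2000 per well; after 48 h, a single luminescence end-point is taken and curves fitted to the normalized data.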
* marks the source's active call; other numbers are inactive results. The list is not random: actives were taken first. Their share in the collection is about 1.2%. Unless noted, the call rests on the fitted dose curve; in most records, active means well fitted curve in the direction sought with a large enough effect; inconclusive means small, poorly fitted or top-dose-only effect, or another doubt; inactive means no such curve, though single readings can be large; an effect the other way counts as inactive or inconclusive.

Cc1cccc(Cc2nnc(CCC(=O)N(C)CCc3ccccc3)o2)c1 was read as TSHR antagonist 35.3, S-ASM inh -0.4%, Apoferritin bind inconclusive, PTAP TSG101 blk -2.4% and BRCA1 expr act 3.55µM*.
COc1cccc(C=Nc2ccccc2C(=O)Nc2nccs2)c1OC was read as TSHR antagonist 23.4, S-ASM inh inactive, Apoferritin bind 213.6%, PTAP TSG101 blk -4.1% and BRCA1 expr act inconclusive.
CC(=O)NC(Cc1ccc(Cl)cc1)C(=O)NCC(N)C(=O)c1ccccc1 (stereo not given) was read as BRCA1 expr act -60.7%.
Cc1ccc(CNC(=O)c2ccc[nH]2)cc1 was read as TSHR antagonist -2.0, S-ASM inh -3.4%, Apoferritin bind 2.7%, PTAP TSG101 blk -2.7% and BRCA1 expr act 9.0%.
Screening Cc1ccc(SCC(=O)c2ccc[nH]2)cc1 returned TSHR antagonist -6.2, S-ASM inh -0.1%, Apoferritin bind inconclusive, PTAP TSG101 blk -8.5% and BRCA1 expr act 3.16µM*.
`CN1C(=O)CSc2ccc(NC(=O)NCCC3=CCCCC3)cc21` gave TSHR antagonist -12.9, S-ASM inh -2.9%, Apoferritin bind 22.4µM*, PTAP TSG101 blk -2.9% and BRCA1 expr act -40.1%.
CC(=O)Oc1ccc2cc(-c3ccccc3)c(=O)oc2c1 was read as TSHR antagonist 27.2, S-ASM inh inactive, Apoferritin bind 203.6%, PTAP TSG101 blk 1.0% and BRCA1 expr act inconclusive.
`O=C(NCCN1CCOCC1)c1noc2c1CCc1ccccc1-2` gave TSHR antagonist 3.2, S-ASM inh 2.3%, Apoferritin bind 2.9%, PTAP TSG101 blk -6.6% and BRCA1 expr act 7.94µM*.
Screening CC(=O)c1ccc(NC(=S)Nc2ccc3cn[nH]c3c2)cc1 returned TSHR antagonist -6.2, S-ASM inh 0.5%, Apoferritin bind -4.6%, PTAP TSG101 blk 0.3% and BRCA1 expr act 6.31µM*.
`CCOC(=O)c1c(C)[nH]c(C(C)=NNC(=O)c2cccs2)c1C` gave TSHR antagonist 13.8, S-ASM inh 12.1%, PTAP TSG101 blk -2.3% and BRCA1 expr act 2.82µM*.
Screening CCOC(=O)C1(Cc2cccc(OC)c2)CCCN(C(=O)c2ccc(OC)o2)C1 (stereo not given) returned TSHR antagonist -24.3, Apoferritin bind -15.7%, PTAP TSG101 blk -5.2% and BRCA1 expr act inconclusive.
Screening O=C(Nc1nccs1)c1ccc(-c2ccccc2[N+](=O)[O-])o1 returned TSHR antagonist 1.0, S-ASM inh -11.0%, Apoferritin bind -15.2%, PTAP TSG101 blk -5.3% and BRCA1 expr act 3.55µM*.
For COc1cccc(NC(=O)NCCC2=CCCCC2)c1 the results were TSHR antagonist -12.9, S-ASM inh 1.9%, Apoferritin bind inconclusive, PTAP TSG101 blk -2.4% and BRCA1 expr act 5.01µM*.
COc1ccc(/C=C/C(=O)N2CCN(C)CC2)cc1OC was read as TSHR antagonist -122.0*, S-ASM inh 2.2%, Apoferritin bind -0.1%, PTAP TSG101 blk -4.5% and BRCA1 expr act -6.5%.
`N#Cc1c(N)nc(SCC(=O)OCc2ccccc2)c(C#N)c1-c1ccco1` gave TSHR antagonist -78.5*, S-ASM inh 25.4%, Apoferritin bind inconclusive, PTAP TSG101 blk -3.4% and BRCA1 expr act 2.9%.
For N#Cc1ccccc1NC(=O)c1cc(=O)c2ccccc2o1 the results were TSHR antagonist 0.3, S-ASM inh -2.7%, Apoferritin bind -14.4%, PTAP TSG101 blk -0.8% and BRCA1 expr act 8.91µM*.
`O=C(Nc1ccccc1Sc1ccccc1)c1cnn2c1NC(=C1CC1)C=C2C(F)(F)F` gave BRCA1 expr act 0.0%.
For O=C(Nc1ccccc1C(=O)OCc1cc(=O)n2ccsc2n1)c1cccc(F)c1 the results were Apoferritin bind 4.5%.
O=C(NCc1ccncc1)Nc1ccc2c(c1)OCO2 was read as TSHR antagonist -1.9, S-ASM inh 5.9%, Apoferritin bind -1.7%, PTAP TSG101 blk -0.5% and BRCA1 expr act 12.3%.
Cn1c(N)c(Sc2ccccc2[N+](=O)[O-])c(=O)n(C)c1=O was read as TSHR antagonist -111.6*, S-ASM inh 3.9%, Apoferritin bind -9.0%, PTAP TSG101 blk -10.4% and BRCA1 expr act -0.1%.
`CCn1nc(C(=O)OCC(=O)NCC(C)C)c2ccccc2c1=O` gave TSHR antagonist -4.9, S-ASM inh -2.3%, Apoferritin bind -8.7%, PTAP TSG101 blk -1.0% and BRCA1 expr act -4.6%.
Screening CCOc1cc(NC(=O)C2CC2)c(OCC)cc1NC(=O)c1cccc(F)c1 returned TSHR antagonist -89.4*, S-ASM inh 77.2%, Apoferritin bind 25.6%, PTAP TSG101 blk 0.7% and BRCA1 expr act -10.8%.
Screening Cc1cc(C(Br)(Br)Br)nc2ccccc12 returned BRCA1 expr act -67.4%.
O=C(NCCNC(=O)Nc1ccc(Cl)cc1)Nc1ccc(Cl)cc1 was read as S-ASM inh 2.0%, PTAP TSG101 blk 0.3% and BRCA1 expr act -14.0%.
Screening O=c1oc2cc(Cl)ccc2n1CSc1nc2ccccc2s1 returned TSHR antagonist -11.3, S-ASM inh -13.3%, Apoferritin bind 48.3%, PTAP TSG101 blk -0.1% and BRCA1 expr act 7.94µM*.
`CSc1ncc(-c2ccc(Cl)cc2)[nH]1` gave TSHR antagonist 22.7, S-ASM inh -0.7%, Apoferritin bind -19.2%, PTAP TSG101 blk -2.3% and BRCA1 expr act 10µM*.
